# Hit rate of the full screen: of about 2,400 compounds, about 750 (31%) were called active. Some of the results follow. Values without a mark were called inactive.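 How the source made its calls: active means median signal gain over dofetilide-blocked control wells reaching their mean plus 3 SD, so readout 1 at least 0; inactive means the rest.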
# Target: Voltage-gated inwardly rectifying potassium channel KCNH2 (Homo sapiens) (UniProt Q12809)
# Assay: hERG protection against dofetilide inhibition, confirmation, cell-based, thallium flux, duplicate retest, dofetilide IC70 (AID 1835)
# Conditions: hERG cell line, FluxOR thallium flux, dofetilide-blocked; at 10 µM; active compounds read high
# Chain of Voltage-gated inwardly rectifying potassium channel KCNH2 (Homo sapiens) (Q12809 whole entry, looked up): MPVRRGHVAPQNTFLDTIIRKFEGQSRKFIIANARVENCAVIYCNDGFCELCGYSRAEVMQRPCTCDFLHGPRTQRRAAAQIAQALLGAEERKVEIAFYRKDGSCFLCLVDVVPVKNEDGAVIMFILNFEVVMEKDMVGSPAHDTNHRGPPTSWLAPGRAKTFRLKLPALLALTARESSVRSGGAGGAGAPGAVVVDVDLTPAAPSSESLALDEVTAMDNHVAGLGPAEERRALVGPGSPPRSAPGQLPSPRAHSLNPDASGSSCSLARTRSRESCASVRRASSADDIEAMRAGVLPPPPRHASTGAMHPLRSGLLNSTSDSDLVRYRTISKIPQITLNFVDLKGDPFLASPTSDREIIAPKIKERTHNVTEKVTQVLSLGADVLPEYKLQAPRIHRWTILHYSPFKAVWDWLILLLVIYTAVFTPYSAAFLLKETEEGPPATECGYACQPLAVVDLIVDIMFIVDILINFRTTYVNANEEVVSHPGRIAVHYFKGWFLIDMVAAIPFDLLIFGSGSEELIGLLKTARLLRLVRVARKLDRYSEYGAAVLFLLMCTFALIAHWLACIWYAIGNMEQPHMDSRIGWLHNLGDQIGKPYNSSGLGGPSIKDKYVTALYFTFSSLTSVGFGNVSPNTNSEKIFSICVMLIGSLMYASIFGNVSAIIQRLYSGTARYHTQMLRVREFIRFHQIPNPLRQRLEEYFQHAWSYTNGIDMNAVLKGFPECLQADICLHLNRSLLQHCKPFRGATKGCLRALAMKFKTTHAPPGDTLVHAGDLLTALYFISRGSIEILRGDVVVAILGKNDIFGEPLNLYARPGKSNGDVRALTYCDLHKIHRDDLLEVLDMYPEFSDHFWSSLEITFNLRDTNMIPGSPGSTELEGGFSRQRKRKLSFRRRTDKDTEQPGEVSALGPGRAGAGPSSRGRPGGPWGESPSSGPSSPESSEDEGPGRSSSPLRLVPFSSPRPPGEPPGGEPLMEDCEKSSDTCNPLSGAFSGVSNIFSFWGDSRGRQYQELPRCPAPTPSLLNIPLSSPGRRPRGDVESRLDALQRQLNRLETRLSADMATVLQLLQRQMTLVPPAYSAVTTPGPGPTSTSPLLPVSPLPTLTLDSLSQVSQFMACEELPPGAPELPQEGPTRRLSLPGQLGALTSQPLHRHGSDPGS
row,SMILES,"activity increase over dofetilide control, less the hit threshold"
1,CCc1ccc(OCC(=O)Nc2ncn[nH]2)cc1,-29%
2,N=C1SCC(=O)N1c1ncc(Cc2ccccc2Cl)s1,-9%
3,CO/N=C(\CCC(=O)O)c1cccs1,-20%
4,CCOc1ccc(/C=C2/SC(=O)NC2=S)cc1,92% (active)
5,NC(=O)c1cccc(N=Cc2cc(Cl)cc(Cl)c2O)c1,6% (active)
6,Cc1ccc(S(=O)(=O)c2nnn3c2nc(N2CCOCC2)c2ccccc23)c(C)c1,-14%
7,COc1cc2c(cc1OC)CN(C(=O)c1sccc1C)CC2,-13%
8,CCCOc1ccc(C(=O)N(CC(C)C)c2c(N)n(Cc3ccccc3)c(=O)[nH]c2=O)cc1,-7%
9,C=CCSC1=C(C#N)C(c2ccccc2)CC(=O)N1 (stereo unspecified),-15%
10,Cc1cccc(NC(=S)NNC(=O)c2csc3c2CCC(C)C3)c1 (stereo unspecified),-3%
11,Cc1ccc(-c2nc3c(Cl)cc(Cl)cc3c(=O)n2O)cc1,83% (active)
12,O=C(COc1ccc([N+](=O)[O-])cc1)Nc1cccnc1,-25%
13,COCCNC(=O)C(=O)N/N=C/c1ccc(C(=O)OC)cc1,-11%
14,COC(=O)C1=C(C)N(CC2CCCO2)C(=O)/C1=C\c1ccc(O)cc1 (stereo unspecified),8% (active)
15,COC(=O)Cn1c(=NC(=O)c2sc3ccccc3c2Cl)sc2cc(S(N)(=O)=O)ccc21,-2%
16,CCSc1nc(=S)cc(C)[nH]1,49% (active)
17,COc1ccc(NC(=O)c2ccccc2SC)cc1OC,-18%
18,CCOc1ccc(OCC(=O)OCC(=O)N2CCN(C(=O)c3ccco3)CC2)cc1,-2%
19,O=C(COc1ccc2c3c(c(=O)oc2c1)CCC3)N[C@@H](Cc1ccccc1)C(=O)O,9% (active)
20,CCN(CC)C(=O)CN1C(=O)C2CC=C(Cl)CC2C1=O (stereo unspecified),-15%
21,CCCN(C(=O)c1ccco1)c1nnc(-c2ccncc2)s1,5% (active)
22,Oc1c(Cl)cc(Cl)cc1/C=N/c1ncn[nH]1,15% (active)
23,COc1ccc(C(=O)CC(=O)C(=O)Nc2ccccc2OC)cc1,2% (active)
24,CCc1cccc(C)c1NC(=O)Cc1ccsc1,-12%
25,CCCCOc1ccc(CC(=O)NCC(=O)O)cc1,-17%
26,COc1ccc2nc(N=Nc3c(O)ccc4ccccc34)sc2c1,31% (active)

row,SMILES,"activity increase over dofetilide control, less the hit threshold"
1,Cc1cccc(NC(=S)NC(=O)c2ccc(Br)o2)c1,33% (active)
2,O=c1[nH]c2ccccc2nc1C(F)(F)C(F)F,-11%
3,C/C(=N\NC(=O)c1cc2ccccc2cc1O)c1cc2ccccc2o1,95% (active)
4,O=C1C2CC=CCC2C(=O)N1c1ccc(Cc2ccncc2)cc1 (stereo unspecified),3% (active)
5,CC(C)(C)c1ccc(C(=O)NC(=S)N2CCCCCC2)cc1,16% (active)
6,Cc1cc2[nH]c(=O)c(=O)[nH]c2cc1S(=O)(=O)N1CCN(c2cccc(C)c2C)CC1,-5%
7,C=CCN(CC=C)C(=S)NC(=O)c1ccc([N+](=O)[O-])cc1,56% (active)
8,COCC(=O)N(Cc1ccco1)c1nnc(C2CCOC2)s1 (stereo unspecified),-19%
9,Clc1ccc(Nc2nc3cccnc3s2)cc1,-18%
10,CN(C)c1oc(-c2ccccc2)nc1C#N,-17%
11,COc1ccc(Cl)cc1C(=O)Nc1cccnc1Cl,-8%
12,COc1ccccc1C1C(C(=O)c2ccc(C)o2)=C(O)C(=O)N1c1cc(C)on1 (stereo unspecified),-1%
13,O=C(N/C(=C/c1ccc2c(c1)OCO2)C(=O)N1CCOCC1)c1cccs1,-18%
14,Cc1ccc(C(C)C)cc1S(=O)(=O)NC1CC(C)(C)NC(C)(C)C1,-15%
15,Cc1ccc(C(=O)CC(=O)c2cccc(F)c2)c(O)c1,1% (active)
16,O=C(N/N=C/c1ccc(OC(F)F)cc1)C1=COCCO1,-8%
17,CCN1CCCC(CO)(Cc2ccccc2)C1 (stereo unspecified),-8%
18,O=C(CSc1cn(CC(=O)N2CCCC2)c2ccccc12)NCC1CCCO1 (stereo unspecified),-28%
19,CC(C)Nc1nc(SCC(N)=O)nc(N2CCOCC2)n1,-12%
20,O=C1C2C3C=CC(C4CC34)C2C(=O)N1/N=C/c1ccc(-c2ccc(F)cc2[N+](=O)[O-])o1 (stereo unspecified),-1%
21,CC(C)(C)OC(=O)NCCCC(CCCNC(=O)OC(C)(C)C)C(=O)O,-22%
22,CCOC(=O)Cc1csc(NC(=S)NC(=O)c2ccc(C)cc2)n1,-18%
23,C=CCn1c(-c2cc(-c3ccc(C)cc3)nc3ccccc23)n[nH]c1=S,-16%
24,C[C@@H]1CCCCCCCCCCC1=O,-15%
25,C=CCNC(=S)Nc1nc2c(cc1C(=O)OCC)CCCC2,-4%
26,Cc1cc(-c2ccccc2)[nH]c(=O)c1S(=O)(=O)c1ccccc1,-17%

row,SMILES,"activity increase over dofetilide control, less the hit threshold"
1,O=C(NNc1c(F)c(F)cc(F)c1F)c1cc2ccccc2oc1=O,-20%
2,O=C(Cc1ccccc1)Nn1c(-c2ccccc2)nc2ccccc2c1=O,-15%
3,Cc1ccc2c(c1)N(CCC(=O)NCc1cccnc1)C(=O)CO2,-17%
4,O=C(c1cc2c(s1)-c1ccccc1OC2)N1CCCC1,0%
5,Cc1ccccc1OC(=O)n1c(=S)oc2cc(Cl)ccc21,-1%
6,Cc1ccc(C(=O)N/N=C(/CC(=O)c2cccs2)C(F)(F)F)cc1,3% (active)
7,O=C(CSc1nnc(NC(=O)c2ccc(S(=O)(=O)N3CCOCC3)cc2)s1)Nc1ccccc1C(F)(F)F,-13%
8,CSC(=S)N/N=C(\C)c1ccccc1,35% (active)
9,O=C(NC(=S)N1CCc2ccccc21)c1ccccc1Br,92% (active)
10,O=C(Nc1ccc(N2CCOCC2)cc1)c1ccc(S(=O)(=O)N2CCCCC2)cc1,-10%
11,CN(CC(=O)Nc1nc2ccccc2s1)S(=O)(=O)c1ccc(Cl)cc1,-17%
12,Cc1ccc(S(=O)(=O)N2C(=O)/C(=C3\SC(=S)NC3=O)c3ccccc32)cc1,-6%
13,CCCSc1cc(NCCOC(C)=O)c([N+](=O)[O-])c2nonc12,-13%
14,COC(=O)c1c(N2C(=O)CC(Sc3ncccc3C(=O)O)C2=O)sc(C)c1C (stereo unspecified),-14%
15,CCCN1C(=O)/C(=C/c2ccc3c(c2)OCO3)NC1=S,-13%
16,O=S(=O)(NCc1ccc(Cl)cc1Cl)c1ccc(N2CCOCC2)nc1,-25%
17,COc1ccc(NC(=S)NC(=O)c2ccc(Br)o2)cc1,13% (active)
18,O=C(O)c1ccc2c(c1)C(=O)N(c1cc([N+](=O)[O-])ccn1)C2=O,-3%
19,CCOc1ccc(C(=O)N/N=C/c2cc([N+](=O)[O-])cs2)cc1,0%
20,COC(=O)c1cc2sc(Cl)cc2n1CC(=O)NCC1CCCO1 (stereo unspecified),-8%
21,CC(=O)c1c(C)c2c(n1CCN(C)C)CCCC2,2% (active)
22,Cc1cccc(C)c1NC(=O)Cn1cnc2c(=O)n(C)c(=O)n(C)c21,-17%
23,CCc1ccc2c(c1)c(N=NC1=NC(=O)CS1)c(O)n2CC,39% (active)
24,Cc1onc(-c2ccccc2)c1C(=O)NC(=S)Nc1sc2c(c1C#N)CCC(C)C2 (stereo unspecified),24% (active)
25,CCC1Nc2ncnc(N3CCOCC3)c2N(Cc2ccc(C)cc2)C1=O (stereo unspecified),-16%
26,CC(Oc1ccc(Br)cc1)c1nc2c3ccccc3nc(=S)n2[nH]1 (stereo unspecified),0%

row,SMILES,"activity increase over dofetilide control, less the hit threshold"
1,COc1ccc(NC(=O)N2CCN(c3ccc([N+](=O)[O-])cc3)CC2)cc1OC,-14%
2,Cc1cc(C)cc(OCc2nnc(SCC(=O)Nc3ccccc3)o2)c1,-19%
3,O=C1c2ccccc2C(=O)N1CCc1nc(-c2ccccn2)no1,-12%
4,CCC1CCCCN1C(=S)NC(=O)c1cccs1 (stereo unspecified),4% (active)
5,COc1ccc(C(=O)NCc2nnc(SCC(=O)NC3CCCCC3)n2C)cc1,-18%
6,Cc1ccc(NC(=O)c2cc(NC(=O)/C=C\C(=O)O)ccc2N2CCCCC2)cc1,-11%
7,CC(=O)Nc1nc2c(F)cccc2s1,-15%
8,Clc1cccc(-c2ccc(C=Nc3ccc(N4CCOCC4)cc3)o2)c1Cl,-12%
9,Cc1cc(C(=O)Nc2cccc3ccccc23)c(C)o1,-12%
10,CCN(C(=S)NC(=O)c1ccccc1Br)C1CCCCC1,80% (active)
11,COCCNC(=O)C1CC(=O)N(c2ccc(OC)cc2)C1c1ccc(OC)cc1 (stereo unspecified),-24%
12,COc1ccccc1Nc1nnc(SCC(=O)Nc2nc(-c3ccc(F)cc3)cs2)s1,-24%
13,COc1ccc(CCn2c(S)nc3ccccc3c2=O)cc1,6% (active)
14,CC(C)CCNC(=O)CCc1nnc(Cc2c[nH]c3ccccc23)o1,-9%
15,CC(C)OC(=O)CSc1nnc(C2CCCCC2)n1N,-15%
16,O=C(O)c1ccccc1NC(=O)c1cc2ccccc2oc1=O,10% (active)
17,COc1ccc2[nH]c3c(=O)n(CCN4CCOCC4)cnc3c2c1,-14%
18,Nc1nc(Br)c2c(F)cccc2c1-c1ccc(Cl)cc1,-6%
19,Nc1ccc(C(=O)OCC(=O)N2CCN(C(=O)c3ccco3)CC2)cc1[N+](=O)[O-],-16%
20,CC(C)CSC1=NSC2=NC(=O)/C(=C\c3ccccc3)C(=N)N12,32% (active)
21,COC(=O)c1ccc(CSc2ncnc3sc(C)c(C)c23)o1,7% (active)
22,Cn1c(/N=C/c2c(O)ccc3ccccc23)nc2ccccc21,-32%
23,O=C(N=Nc1c(O)[nH]c2ccc([N+](=O)[O-])cc12)c1cc(-c2ccccc2Cl)nc2ccccc12,97% (active)

# From PubChem BioAssay AID1835 (Johns Hopkins Ion Channel Center, 2009)
